PubChem BioAssay AID938 (National Center for Advancing Translational Sciences (NCATS), 2007)
Values joined by “and” are separate entries in the source; they are usually repeats but may differ in a detail not shown here. Identical values can stand only once. Hit rate of the full screen: of about 73,000 compounds, about 1,800 (2.5%) were called active. Roughly 13% stayed inconclusive and do not appear here. The entries come from a sample that favours actives as a whole. A call without a number means that no potency is given here. A number with no mark means an inactive call. The call rests on the fitted dose curve; in most records, active means well fitted activation curve with a large enough effect; inconclusive means small, poorly fitted or top-dose-only effect; inactive means no such curve, though single readings can be large or run the other way.

Assay: qHTS Assay for Agonists of the Thyroid Stimulating Hormone Receptor: Activators of Intracellular cAMP Concentrations in Parental HEK 293; further: nearly all actives have a fitted effect of over 55% in size
Conditions: parental HEK293 CNG cAMP sensor, membrane potential fluorescence; series mostly up to 57.1 µM
Source text: NIH Chemical Genomics Center [NCGC]
NIH Molecular Libraries Screening Centers Network [MLSCN]
PI Name: Dr. Marvin Gershengorn
This cell based assay utilized a cyclic nucleotide gated ion channel (CNG) as a biosensor for cAMP induction. HEK 293 cells stably expressing the modified CNG were purchased from BD biosciences (http://www.atto.com/products/actone/features_benefits.shtml) . Stimulation of cAMP production causes the CNG to open and subsequent membrane depolarization to occur. A fluorescent membrane potential dye (BD biosciences) was utilized to detect cAMP stimulation in cells.
The cells were maintained in DMEM medium (Invitrogen) containing 10 % FBS (Hyclone), 100 units/ml Penicillin, 100 ug/ml Streptomycin (Invitrogen), and 250 ug/ml Geneticin (Invitrogen) and 1 ug/ml Puromycin (Invitrogen) at 37C in 5% CO2. This assay was used as a counterscreen to "qHTS Assay for Agonists of the Thyroid Stimulating Hormone Receptor", to control for compounds signaling through endogenous receptors and other targets of HEK 293 cells.
NCGC Assay Protocol Summary:
High Throughput Screening. Freshly passaged cells were dispensed into 1536-well assay plates at 4 ul/well in DMEM containing phenol red (Invitrogen), 10% FCS (Hyclone), and 100 units/ml Penicillin, 100 ug/ml Streptomycin (Invitrogen) and incubated at 37 C with 5% CO2 for 20 to 36 hrs before the robotic screening. The screen was initiated by addition of 4 ul/well membrane potential dye containing 100 uM RO 20-1724 (Sigma Aldrich), followed by 60 min incubation at room temperature to allow for dye equilibration across the cell membrane. 23 nl/well compound or control was then added to the assay plates, which were incubated for additional 30 min before reading a Envision fluorescence plate reader (Perkin Elmer) in bottom-read mode for fluorescence intensity (emission at 590 nm).
Keywords: cAMP, CNG Ion Channel, quantitative high throughput screening, qHTS, HTS, probe identification, CNG, cAMP, cyclic nucleotide gated ion channel PubChem
Potency means the concentration at half of the fitted maximal effect.

Row | Structure (SMILES) | Potency | activation
1 | CC1CCCCN1CCCNC(=O)c1ccc(-n2c(=O)c(=O)[nH]c3ccccc32)cc1 (centres undefined) | inactive | 
2 | CC(=O)c1nc(N2C(=O)C3CC=C(C)CC3C2=O)sc1C (centres undefined) | inactive | 
3 | CC1(C)OC(C(O)(c2ccccc2)c2ccccc2)C(C(O)(c2ccccc2)c2ccccc2)O1 (centres undefined) |  | 25.8% [at 11.4 µM]
4 | N#Cc1nc(COc2ccc(-c3ccccc3)cc2)oc1NCc1cccnc1 | inactive | 
5 | CCN(CC)CCCCn1c(-c2ccccc2)nc2c(N3CCOCC3)nc(C)nc21 | inactive | 
6 | CC(=O)N1CCC2(CCCN(Cc3ccc(C#N)cc3)C2)CC1 | inactive | 
7 | Fc1ccc(Br)cc1/C=N/n1cnnc1 | inactive | 
8 | COc1ccccc1N(C(=O)Cn1nnc2ccccc21)C(C(=O)NCc1ccco1)c1ccc(C)o1 (centres undefined) | 3.98 µM (active) | 
9 | COc1ccc(CCN(Cc2cc3cccc(C)c3[nH]c2=O)C(=O)N2CCCC2)cc1OC | inactive | 
10 | O=C(CNC(=O)c1ccc(Cl)cc1Cl)NCC(=O)Nc1ccccc1N1CCOCC1 | inactive | 
11 | CCC(C(=O)NC1CCCC1)N(C(=O)c1snc(C(N)=O)c1N)c1ccc2c(c1)OCCO2 (centres undefined) | 25.1 µM (active) | 
12 | COc1cccc(Cn2c(=O)c(C)nc3cnc(Oc4ccccc4)nc32)c1 | 12.6 µM (active) | 
13 | COc1ccc(/C=C/NC(=O)Cc2ccc(OC)c(OC)c2)cc1 |  | 28.5% [at 11.4 µM] and 7.24% [at 11.4 µM]
14 | Cn1c(=O)c2c(nc(N3CCCCCC3)n2CC(O)COc2ccc(Cl)cc2)n(C)c1=O (centres undefined) | inactive | 
15 | COC(=O)[C@@]1(Cc2ccc(F)cc2)[C@H]2c3cc(C(=O)N(C)C)n(CCc4c[nH]c5ccc(OC)cc45)c3C[C@H]2CN1C(=O)c1ccccc1 | inactive | 
16 | COC(=O)[C@@]1(Cc2ccc(F)cc2)[C@@H]2[C@@H](CC(=O)[C@H]2CC(=O)C(=O)N2CCCC2)CN1C(=O)c1ccccc1 | inactive | 
17 | c1ccc(-c2oc3ncnc(N4CCOCC4)c3c2-c2ccccc2)cc1 | 15.8 µM (active) | 
18 | Cc1nc(C)c(C(=O)Nc2cccc(C)c2C)o1 | inactive | 
19 | CC1CCN(Cc2nc3c(c(=O)n(C)c(=O)n3C)n2CCc2ccccc2)CC1 | 5.01 µM (active) | 
20 | COc1ccc2[nH]c(=O)c(CN(Cc3nnnn3CCc3ccccc3)CC3CCCO3)cc2c1 (centres undefined) | inactive | 
21 | O=NO | inactive | 
22 | CC(C)(C)NC(=O)C(c1ccco1)N(Cc1ccc2c(c1)OCO2)C(=O)Cn1nnc2ccccc21 (centres undefined) | 15.8 µM (active) | 
23 | O=C(COc1ccc2c3c(c(=O)oc2c1)CCC3)NC1CCCCC1 | inactive | 
24 | COc1ccc(C(=O)CSc2nnc(COc3ccccc3)n2Cc2ccco2)cc1 | 15.8 µM (active) | 

Row | Structure (SMILES) | Potency | activation
25 | CC(C)N(C(=O)COC(=O)c1ccccc1C(=O)N1CCN(c2ccc(F)cc2)CC1)C(C)C | inactive | 
26 | COc1ccc(C2=NOC(C(=O)NCc3ccco3)C2)cc1OC (centres undefined) |  | 8.46% [at 2.29 µM]
27 | COc1ccccc1CN1CC2(CCN(S(=O)(=O)c3ccccc3)CC2)C1 | inactive | 
28 | O=C(CSc1nnc(-c2cnccn2)n1Cc1ccco1)c1ccc(Cl)c(Cl)c1 | 25.1 µM (active) | 
29 | CCOc1cc(/C=N/O)cc(Br)c1OC |  | 15% [at 11.4 µM]
30 | C=CCOc1ccc(/C=N/n2cncn2)cc1OC | inactive | 
31 | COc1ccc(OCc2cccc(C(=O)N3CCCC3)c2)cc1 | inactive | 
32 | COC(=O)[C@@]1(Cc2ccc(OC)cc2)[C@H]2c3cc(C(=O)N4CCCC4)n(Cc4ccc(OC(F)(F)F)cc4)c3C[C@H]2CN1C(=O)c1ccccc1 | 2.51 µM (active) | 
33 | O=c1[nH][nH]c(=O)c2cc(N3CCCC3)ccc12 | inactive | 
34 | O=c1c(CCc2ccccc2)nc2cncnc2n1C1CC1 | inactive | 
35 | Cc1ccc(OCc2nc(C#N)c(N3CCCC3)o2)cc1 | 20 µM (active) | 
36 | Cc1ccccc1NC(=O)c1cnn(-c2ccccc2)c1NC(=O)c1ccco1 | inactive | 
37 | Cc1cc(/C=N/n2cnnc2)c(C)n1-c1cccc(C(=O)O)c1 | inactive | 
38 | CS(=O)(=O)N1CCN(C(=O)c2cc3ccccc3oc2=O)CC1 | inactive | 
39 | CCc1c(C)sc(NC(=O)OC)c1C(=O)N1CCOCC1 | inactive | 
40 | O=C1CSC(c2cccc(F)c2)N1c1ccccc1F (centres undefined) | inactive | 
41 | O=C(O)COc1c(Cl)cc(Cl)c2cccnc12 |  | 14.2% [at 11.4 µM]
42 | CC1(C)S[C@@H]2[C@@H](NC(=O)[C@@H](N)c3ccccc3)C(=O)N2[C@H]1C(=O)O | inactive | 
43 | CC(C)CN1CCc2nc(-c3ccccc3)c3c(c2C1)COC(C)C3 (centres undefined) |  | -2.08% [at 11.4 µM]
44 | Cc1cc2nc3c(=O)[nH]c(=O)nc-3n(C[C@H](O)[C@H](O)[C@H](O)CO)c2cc1C | inactive | 
45 | Cc1cccc(OCc2nnc(SCc3nc4cc(C(F)(F)F)ccc4c(=O)[nH]3)o2)c1 | inactive | 
46 | CC(C)n1c(SCC(=O)Nc2ccccc2N2CCCCC2)nc2c1c(=O)n(C)c(=O)n2C | 20 µM (active) | 
47 | CC(Cc1cccs1)NC(=O)NC1CCCCC1 (centres undefined) | inactive | 
48 | CCCOc1ccc2c3c(c(=O)oc2c1OCCC)CCC3 | 3.16 µM (active) | 

Row | Structure (SMILES) | Potency | activation
49 | O=C1c2ccccc2C(O)N1Cc1ccccc1Cl (centres undefined) | inactive | 
50 | Cc1ccc(C(=O)CSc2nnc(Cn3nnc4ccccc43)n2C)cc1 | inactive | 
51 | COc1ccc(COC(=O)N/N=C2/C[C@@H](O)[C@@H](O)[C@@H]3[C@@H]4C(=O)N([C@@H](C)c5ccccc5)C(=O)[C@H]4CC[C@@H]23)cc1 |  | -0.62% [at 11.4 µM]
52 | CC(Sc1nncn1C)C(=O)Nc1ccccc1-c1ccccc1 (centres undefined) | inactive | 
53 | NCCCNCCCCN(CCCN)/[N+]([O-])=N/O | inactive | 
54 | CC1=CC(C)(C)N(C(=O)CSc2nnc(-c3ccccc3)o2)c2ccc(C)cc21 | 2 µM (active) | 
55 | COC(=O)CSC1=C(C#N)C(c2ccccc2OC)C(C(=O)OC)C(=O)N1 (centres undefined) |  | -3.31% [at 11.4 µM]
56 | CCOc1ccc(Nc2oc(Cc3ccccc3)nc2C#N)cc1 | inactive | 
57 | O=C(Nc1cccc(F)c1)N1CCC2(CC1)CCN(S(=O)(=O)c1ccccc1)CC2 | inactive | 
58 | COc1ccc(-c2nc(CS(=O)CC(=O)N3CCc4ccccc4C3)c(C)o2)cc1 (centres undefined) | inactive | 
59 | CC(=O)c1cnc(Nc2nc(C)c3cc(C)ccc3n2)nc1C | inactive | 
60 | COC(=O)[C@@]1(Cc2ccc(F)cc2)[C@H]2c3cc(C(=O)N4CCCC4)n(C[C@H](O)CO)c3C[C@H]2CN1C(=O)c1ccccc1 | inactive | 
61 | O=C(Nc1ccc(S(=O)(=O)N2CCCCC2)cc1)c1cnccn1 | inactive | 
62 | COC(=O)[C@H](C)[C@H]1C[C@]1(C)[C@H](NC(=O)OCc1ccccc1)c1ccccc1 | 2 µM (active) | 
63 | Cc1ccc(NC(=O)c2cccc(N(C)C)c2)cc1NC(=O)c1ccc(O)cc1 | inactive | 
64 | N#Cc1nc(-c2ccc(OCc3ccccc3)cc2)oc1NCCCN1CCOCC1 | inactive | 
65 | CCC(c1nnnn1C1CCCC1)N(Cc1cccs1)Cc1cc2cccc(C)c2[nH]c1=O (centres undefined) | inactive | 
66 | Cc1cc(C)cc(OCc2nnc(SCC(=O)Nc3ccccc3)o2)c1 | inactive | 
67 | COc1ccccc1Nc1ncnc2c1oc1ccccc12 | 31.6 µM (active) | 
68 | O=C(Cn1nnc(-c2ccccc2)n1)NCc1ccc2c(c1)OCO2 | inactive | 
69 | Nc1nonc1-c1nc2ccccc2n1Cc1ccc(F)cc1 | 20 µM (active) | 
70 | O=C(CSc1nnc(-c2cccs2)n1Cc1ccco1)c1ccc2c(c1)OCO2 | 31.6 µM (active) | 
71 | CN1CCN(c2ccc(NC(=O)COc3ccc(Cl)cc3Cl)cc2)CC1 | inactive | 
72 | CCC(=O)Oc1cccc(C(=O)Nc2ccc(-c3nnc(-c4ccco4)o3)cc2)c1 | inactive | 

Row | Structure (SMILES) | Potency | activation
73 | CC(=O)Nc1ccc(N2CCOCC2)c(C(=O)Nc2cccc(C)c2)c1 | inactive | 
74 | CCc1cccc(C)c1NC(=O)CSc1nnc(-c2ccco2)n1N | inactive | 
75 | C[C@@H](c1ccccc1)N1C(=O)[C@H]2[C@H]3[C@H](O)[C@H](O)C/C(=N/OC[C@@H](O)COCc4ccco4)[C@@H]3CC[C@@H]2C1=O |  | 5.7% [at 11.4 µM]
76 | Cn1c(CNc2nc(-c3ccccc3)cs2)nnc1SCC(=O)c1ccccc1 | inactive | 
77 | COc1ccc(C(=O)NC(=O)CSc2nnc(-c3ccco3)n2-c2ccccc2)cc1 | inactive | 
78 | NC(=O)COc1ccc2c3c(c(=O)oc2c1)CCCCC3 | inactive | 
79 | CNc1cc(-c2c(C)noc2C)ncn1 | 3.98 µM (active) | 
80 | CCOC(=O)c1cc2cc(-c3c(C(=O)OCC)oc4cc(O)cc(O)c4c3=O)ccc2o1 | inactive | 
81 | Cc1noc(C)c1S(=O)(=O)N(CC(=O)Nc1ccc2c(c1)OCCO2)c1ccc(C(C)C)cc1 | inactive | 
82 | Cc1ccc(OCC(=O)Nc2ccc(-c3nnc(-c4ccco4)o3)cc2)cc1 | inactive | 
83 | O=C(Nc1ccc(Oc2ccccc2)cc1)c1ccco1 | inactive | 
84 | CC(=O)OCC(=O)[C@@]1(O)CC[C@@H]2[C@H]3CCC4=CC(=O)C=C[C@]4(C)[C@]3(F)[C@@H](O)C[C@@]21C | inactive | 
85 | COc1ccc(CCNC(=O)c2cc3sccc3n2C)cc1OC | inactive | 
86 | COc1ccc2[nH]c(=O)c(CN(CC3CCCO3)C(=O)Nc3ccccc3)cc2c1 (centres undefined) | inactive | 
87 | COC(=O)c1oc2ccc(Br)cc2c1NC(C)=O | inactive | 
88 | COc1cccc([C@H]2Oc3ccc(OC)cc3/C(=N\OCC[C@@H]3C=C[C@H](OC(C)=O)[C@H](COC(C)=O)O3)[C@@H]2O)c1 |  | 1.81% [at 11.4 µM]
89 | CCOC(=O)CCC(=O)OCC(=O)NC(C)C1CC2CCC1C2 (centres undefined) | inactive | 
90 | CCOC(=O)C1CCCN(C(=O)C2CCN(c3nnc(-n4cccc4)s3)CC2)C1 (centres undefined) | inactive | 
91 | Cc1ccc(Cn2c(NC(=O)c3ccco3)nc3ccccc32)cc1 | 25.1 µM (active) | 
92 | O=C(NC(Cc1ccccc1)C(=O)N1CCCC1C(=O)O)c1ccccc1 (centres undefined) | inactive | 
93 | CC(C)(C)NC(=O)C(c1ccncc1)N(C(=O)CNC(=O)c1ccco1)c1ccc2c(c1)OCO2 (centres undefined) | inactive | 
94 | Cc1ccc(-c2nnn(CC(=O)N(CCO)C(C(=O)NC(C)(C)C)c3ccncc3)n2)cc1 (centres undefined) | inactive | 
